Reference: PubChem BioAssay (Tox21)
Records with an inconclusive call do not appear. Entries that show only a call come without a potency. Some structures have more than one record in an assay (separate samples or runs), and their calls can disagree. The source made the active and inactive calls. Unless noted, calls come from the whole dose curve; as a rule, active = well fitted curve in the direction sought with a large enough effect in the repeat runs; inconclusive = weak or mixed curves; inactive = no such curve, though single readings can be large; an effect the other way counts as inactive or inconclusive.

Assays:
[1] = qHTS RealTime-Glo MT Cell Viability Assay in HEK293 cells - 0 hour (AID 1224880); conditions: RealTime-Glo luminescence; series mostly up to 76.8 µM; note: top concentration of the series differs between compounds; nearly all actives have a fitted effect of over 45% in size
In short: (§1)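 Luminescence readout at each listed time point; HEK293, 600 cells/well, RealTime-Glo MT reagent added with cells; compounds pinned (23 nL in DMSO) after 5 h at 37 C; continuous culture at 37 C.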

[2] = A CellTox Green Cytotoxicity Assay to monitor cytotoxicity in HEK293 cells - 32 hour (AID 1224881); conditions: CellTox Green fluorescence; series mostly up to 76.8 µM; note: nearly all actives have a fitted effect of over 40% in size
In short: (§2)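 Read-out: fluorescence of a cell-impermeant cyanine dye staining DNA of dead cells, proportional to cytotoxicity. HEK293, 600 cells/well with reagent, compound (23 nL DMSO) added after 5 h; reads at 0, 8, 16, 24, 32, 40 h.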

[3] = A CellTox Green Cytotoxicity Assay to monitor cytotoxicity in HepG2 cells - 0 hour (AID 1224882); conditions: CellTox Green fluorescence; series mostly up to 76.8 µM; note: nearly all actives have a fitted effect of over 35% in size; note: potency is the fitted concentration of half-maximal effect
In short: (§3)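 HepG2, 600 cells/well premixed w/ CellTox Green; 5 h settle, 37 C/5% CO2; pintool cpd add (DMSO); 37 C, 40 h; fluorescence read at 0, 8, 16, 24, 32, 40 h.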

[4] = A CellTox Green Cytotoxicity Assay to monitor cytotoxicity in HepG2 cells - 32 hour (AID 1224883); conditions: CellTox Green fluorescence; series mostly up to 76.8 µM; note: nearly all actives have a fitted effect of over 50% in size; note: potency is the fitted concentration of half-maximal effect
In short: as §3

[5] = A CellTox Green Cytotoxicity Assay to monitor cytotoxicity in HEK293 cells - 8 hour (AID 1224884); conditions: CellTox Green fluorescence; series mostly up to 76.8 µM; note: nearly all actives have a fitted effect of over 35% in size
In short: as §2

[6] = qHTS RealTime-Glo MT Cell Viability Assay in HepG2 cells - 16 hour (AID 1224885); conditions: RealTime-Glo luminescence; series mostly up to 76.8 µM; note: nearly all actives have a fitted effect of over 50% in size
In short: (§4)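 HepG2 cells (600/well) were dispensed with RealTime-Glo reagents, incubated 5 h at 37 °C, then treated with compounds in DMSO for up to 40 h. Nonlytic NanoLuc luminescence reflecting viable cells was read at each stated time point.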

[7] = qHTS RealTime-Glo MT Cell Viability Assay in HEK293 cells - 24 hour (AID 1224886); conditions: RealTime-Glo luminescence; series mostly up to 76.8 µM; note: top concentration of the series differs between compounds; nearly all actives have a fitted effect of over 50% in size
In short: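 HEK293 cells seeded with NanoLuc/prosubstrate reagent, rested 5 h at 37 C, then dosed and kept at 37 C up to 40 h. Nonlytic real-time luminescence from viable cells read at 0, 8, 16, 24, 32 and 40 h.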

[8] = qHTS RealTime-Glo MT Cell Viability Assay in HEK293 cells - 8 hour (AID 1224887); conditions: RealTime-Glo luminescence; series mostly up to 76.8 µM; note: top concentration of the series differs between compounds; nearly all actives have a fitted effect of over 50% in size
In short: as §1

[9] = A CellTox Green Cytotoxicity Assay to monitor cytotoxicity in HEK293 cells - 16 hour (AID 1224888); conditions: CellTox Green fluorescence; series mostly up to 76.8 µM; note: nearly all actives have a fitted effect of over 35% in size
In short: as §2

[10] = qHTS RealTime-Glo MT Cell Viability Assay in HepG2 cells - 0 hour (AID 1224889); conditions: RealTime-Glo luminescence; series mostly up to 76.8 µM; note: nearly all actives have a fitted effect of over 50% in size
In short: as §4

[11] = A CellTox Green Cytotoxicity Assay to monitor cytotoxicity in HepG2 cells - 8 hour (AID 1224890); conditions: CellTox Green fluorescence; series mostly up to 76.8 µM; note: nearly all actives have a fitted effect of over 45% in size; note: potency is the fitted concentration of half-maximal effect
In short: as §3

[12] = qHTS assay to identify small molecule antagonists of the estrogen receptor alpha (ER-alpha) signaling pathway using the BG1 cell line in the presence of 0.1 nM 17-beta-estradiol - cell viability counter screen (AID 1259241); conditions: VM7Luc4E2 (BG1) viability, CellTiter-Fluor protease, 22 h, 0.1 nM estradiol agonist added; series mostly up to 92.4 µM; note: nearly all actives have a fitted effect of over 40% in size
In short: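 VM7Luc4E2 cells (endogenous ER-alpha, 4×ERE-luciferase), hormone-starved 5 days in charcoal-stripped FBS, were treated with compounds plus 0.1 nM 17beta-estradiol for 22 hr at 37C; viability read in same wells as CellTiter-Fluor live-cell protease fluorescence.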

[13] = qHTS assay to identify small molecule antagonists of the androgen receptor (AR) signaling pathway using the MDA cell line in the presence of 0.5 nM R1881 - cell viability counter screen (AID 1259242); conditions: MDA-kb2 viability, CellTiter-Fluor protease fluorescence, 16 h; series mostly up to 92.4 µM; note: nearly all actives have a fitted effect of over 45% in size
In short: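 Live-cell protease fluorescence, CellTiter-Fluor, 30 min at 37C. Cells: MDA-kb2, 3,000/well, preincubated 5 hr. Compounds plus 0.5 nM R1881 final, 16 hr, 37C, 0% CO2.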

[14] = target: Estrogen receptor (Homo sapiens) (UniProt P03372); assay: qHTS assay to identify small molecule antagonists of the estrogen receptor alpha (ER-alpha) signaling pathway using the BG1 cell line in the presence of 0.1 nM 17-beta-estradiol (AID 1259244); conditions: VM7Luc4E2 (BG1) ERE-luciferase, antagonist mode, 0.1 nM E2, 22 h; series mostly up to 92.4 µM; note: nearly all actives have a fitted effect of over 50% in size
Estrogen receptor (Homo sapiens), sequence (P03372 whole entry, looked up): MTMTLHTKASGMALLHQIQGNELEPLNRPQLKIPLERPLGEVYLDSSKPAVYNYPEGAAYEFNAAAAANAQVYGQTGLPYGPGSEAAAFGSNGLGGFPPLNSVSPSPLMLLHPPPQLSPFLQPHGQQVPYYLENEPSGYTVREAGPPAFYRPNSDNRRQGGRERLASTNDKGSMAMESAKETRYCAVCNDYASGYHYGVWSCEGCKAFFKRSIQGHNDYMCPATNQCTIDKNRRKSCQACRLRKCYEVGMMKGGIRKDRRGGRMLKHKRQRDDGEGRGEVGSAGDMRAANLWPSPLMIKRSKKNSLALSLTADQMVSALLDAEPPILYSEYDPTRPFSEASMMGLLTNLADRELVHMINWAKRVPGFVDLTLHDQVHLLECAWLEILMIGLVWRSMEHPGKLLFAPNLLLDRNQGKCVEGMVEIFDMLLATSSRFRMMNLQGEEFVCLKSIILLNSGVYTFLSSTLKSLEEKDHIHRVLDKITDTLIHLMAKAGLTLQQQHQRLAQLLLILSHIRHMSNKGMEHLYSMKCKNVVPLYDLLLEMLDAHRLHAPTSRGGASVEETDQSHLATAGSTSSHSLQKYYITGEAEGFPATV
In short: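 Luminescence after ONE-Glo (30 min, room temperature) measured ERE-luciferase activity in VM7Luc4E2 cells treated 22 h with compound and 0.1 nM final 17beta-estradiol as stimulator.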

[15] = qHTS assay to identify small molecule HDAC inhibitors (AID 1259364); conditions: HCT-116 HDAC-Glo I/II luminescence, 2 h; series mostly up to 92.4 µM;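 note: wild-type HCT-116 cells with endogenous class I/II HDAC activity; top concentration of the series differs between compounds; nearly all actives have a fitted effect of over 45% in size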
In short: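 HCT-116 (wild type), 1,500 cells/well, overnight; compound 2 hr 37C 5% CO2; HDAC-Glo I/II reagent 30 min RT; luminescence readout.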

[16] = qHTS assay to identify small molecule HDAC inhibitors - cell viability counter screen (AID 1259365); conditions: HCT-116 viability, CellTiter-Glo ATP luminescence, 2 h; series mostly up to 92.4 µM; note: nearly all actives have a fitted effect of over 50% in size
In short: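 Wild-type HCT-116 cells were seeded at 1,500 per well, incubated overnight at 37 C, then exposed to compounds in DMSO for 2hr. Viability was read by CellTiter-Glo luminescence after 30min at room temperature.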

[17] = qHTS assay to identify small molecule agonists of the sonic hedgehog signaling (Shh) pathway - cell viability counter screen (AID 1259366); conditions: NIH/3T3 Gli1-Luc viability, CellTiter-Fluor, 24 h; series mostly up to 92.4 µM; note: nearly all actives have a fitted effect of over 50% in size
In short: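 NIH/3T3-derived 3T3 Gli1-Luc cells (stable Gli1-responsive firefly luciferase reporter) were seeded, rested 4 hr at 37 C/5% CO2, then exposed to compounds in DMSO for 24 hr; viability was read by CellTiter-Fluor fluorescence in the same wells.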

[18] = qHTS assay to identify small molecule antagonists of the sonic hedgehog signaling (Shh) pathway - cell viability counter screen (AID 1259367); conditions: NIH/3T3 Gli1-Luc viability, CellTiter-Fluor, 24 h; series mostly up to 92.4 µM; note: nearly all actives have a fitted effect of over 55% in size
In short: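 Tox21 library chemicals were tested on a Gli1-Luc NIH/3T3 clone (2,000 cells/well) stimulated by conditioned medium; viability was quantified as fluorescence from CellTiter-Fluor reagent added at 23 hr.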

[19] = qHTS assay to identify small molecule phospholipidosis (PLD) inducers (AID 1259344; active = well fitted curve in the direction sought with a large enough effect; an effect the other way counts as inactive or inconclusive); conditions: HepG2 phospholipidosis, LipidTOX Red imaging, 24 h; series mostly up to 38.3 µM
In short: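 Image-based: LipidTOX Red pit count/intensity per well and per cell; HepG2, 24 h compound at 37 C, PFA fixation, Hoechst counterstain.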

[20] = target: Androgen receptor (Homo sapiens) (UniProt P10275); assay: qHTS assay to identify small molecule antagonists of the androgen receptor (AR) signaling pathway using the MDA cell line in the presence of 0.5 nM R1881 (AID 1259243); conditions: MDA-kb2 MMTV-luciferase, R1881 0.5 nM, 16 h; series mostly up to 92.4 µM; note: nearly all actives have a fitted effect of over 50% in size
Androgen receptor (Homo sapiens), sequence (P10275 whole entry, looked up): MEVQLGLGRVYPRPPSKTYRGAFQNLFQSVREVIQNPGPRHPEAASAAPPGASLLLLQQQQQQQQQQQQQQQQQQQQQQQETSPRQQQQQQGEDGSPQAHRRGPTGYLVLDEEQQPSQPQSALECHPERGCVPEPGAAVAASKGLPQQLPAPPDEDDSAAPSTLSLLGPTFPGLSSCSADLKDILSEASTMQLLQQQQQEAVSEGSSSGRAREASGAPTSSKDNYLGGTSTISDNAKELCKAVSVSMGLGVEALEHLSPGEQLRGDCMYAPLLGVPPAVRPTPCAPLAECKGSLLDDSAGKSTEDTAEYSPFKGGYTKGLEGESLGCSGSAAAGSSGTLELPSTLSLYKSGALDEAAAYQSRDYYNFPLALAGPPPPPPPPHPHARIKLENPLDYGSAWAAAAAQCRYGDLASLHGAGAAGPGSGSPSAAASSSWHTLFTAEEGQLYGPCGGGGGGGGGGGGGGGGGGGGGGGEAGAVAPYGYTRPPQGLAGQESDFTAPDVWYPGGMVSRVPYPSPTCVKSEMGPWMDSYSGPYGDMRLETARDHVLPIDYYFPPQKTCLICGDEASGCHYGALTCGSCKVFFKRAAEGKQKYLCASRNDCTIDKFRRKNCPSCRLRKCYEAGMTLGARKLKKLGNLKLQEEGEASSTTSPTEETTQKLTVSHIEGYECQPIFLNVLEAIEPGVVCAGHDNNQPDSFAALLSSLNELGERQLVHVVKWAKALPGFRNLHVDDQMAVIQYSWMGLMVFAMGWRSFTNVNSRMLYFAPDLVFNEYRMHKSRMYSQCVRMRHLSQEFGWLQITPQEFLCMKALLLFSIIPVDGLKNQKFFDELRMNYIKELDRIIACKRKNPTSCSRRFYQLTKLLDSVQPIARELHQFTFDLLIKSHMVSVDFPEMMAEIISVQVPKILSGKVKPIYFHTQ
In short: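 MDA-kb2, MMTV-luc (AR/GR elements); 3,000 cells/well; cpd + 0.5 nM R1881 final; 16 hr 37C, 0% CO2; ONE-Glo 30 min RT; luminescence.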

| Structure (SMILES) | outcome [1] | Potency [2] | Potency [3] | Potency [4] | Potency [5] | outcome [6] | outcome [7] | outcome [8] | Potency [9] | outcome [10] | Potency [11] | outcome [12] | outcome [13] | Potency [14] | Potency [15] | outcome [16] | Potency [17] | Potency [18] | Potency [19] | Potency [20] |
| --- | --- | --- | --- | --- | --- | --- | --- | --- | --- | --- | --- | --- | --- | --- | --- | --- | --- | --- | --- | --- |
| O=[N+]([O-])c1ccc(Cl)c(Cl)c1 | inactive | inactive | inactive | inactive | inactive | inactive | inactive | inactive | inactive | inactive | inactive | inactive | inactive | inactive | inactive | inactive | inactive |  |  |  |
| Cc1ccc(O)c(C)c1 | inactive | inactive | inactive | inactive | inactive | inactive | inactive | inactive | inactive | inactive | inactive | inactive | inactive |  | inactive | inactive | inactive | inactive |  |  |
| CCSC(=O)N1CCCCCC1 | inactive | inactive | inactive | inactive | inactive | inactive | inactive | inactive | inactive | inactive | inactive | inactive | inactive |  | inactive | inactive | inactive |  |  |  |
| CN(C)C(=O)C(c1ccccc1)c1ccccc1 | inactive | inactive | inactive | inactive | inactive | inactive | inactive | inactive | inactive | inactive | inactive | inactive | inactive |  | inactive | inactive | inactive |  |  |  |
| Cc1cccc(N)c1C | inactive | inactive | inactive | inactive | inactive | inactive | inactive | inactive | inactive | inactive | inactive | inactive | inactive |  | inactive | inactive | inactive | inactive |  |  |
| CNC(=O)Oc1cccc2ccccc12 | inactive | inactive | inactive | inactive | inactive | inactive | inactive | inactive | inactive | inactive | inactive | inactive | inactive |  | inactive | inactive | inactive | inactive | inactive |  |
| CC(C)(C)C(=O)CCl | inactive | inactive | inactive | inactive | inactive | inactive | inactive | inactive | inactive | inactive | inactive | inactive | inactive |  | inactive | inactive | inactive | inactive |  | inactive |
| CNCC(O)c1ccc(O)cc1 (stereo not drawn) | inactive | inactive | inactive | inactive | inactive | inactive | inactive | inactive | inactive | inactive | inactive | inactive | inactive | inactive | inactive | inactive | inactive | inactive | inactive |  |
| Oc1c(Br)cc(Br)cc1Br | inactive | inactive | inactive | inactive | inactive | inactive | inactive | inactive | inactive | inactive | inactive | inactive | inactive |  | inactive | inactive | inactive |  | inactive |  |
| CNC(=O)O/N=C/C(C)(C)S(C)=O (stereo not drawn) | inactive | inactive | inactive | inactive | inactive | inactive | inactive | inactive | inactive | inactive | inactive | inactive | inactive |  | inactive | inactive | inactive | inactive |  |  |
| [N-]=[N+]=CC(=O)OC[C@H](N)C(=O)O | inactive | inactive | 34.7 µM (active) and inactive | 38.9 µM (active) and inactive | inactive | inactive | inactive | inactive | inactive | inactive | 38.9 µM (active) and inactive | inactive | inactive |  | inactive | inactive | inactive |  | inactive |  |
| Cc1cc(O)ccc1Cl | inactive | inactive | inactive | inactive | inactive | inactive | inactive | inactive | inactive | inactive | inactive | inactive | inactive |  | inactive | inactive | inactive |  | inactive |  |
| ClC(Cl)c1ccccc1 | inactive | inactive | inactive | inactive | inactive | inactive | inactive | inactive | inactive | inactive | inactive | inactive | inactive | inactive | inactive | inactive | inactive |  |  |  |
| CSc1nnc(C(C)(C)C)c(=O)n1N | inactive | inactive | inactive | inactive | inactive | inactive | inactive | inactive | inactive | inactive | inactive | inactive | inactive |  | inactive | inactive | inactive | inactive |  |  |
| Cc1cccc(N)c1 | inactive | inactive | inactive | inactive | inactive | inactive | inactive | inactive | inactive | inactive | inactive | inactive | inactive |  | inactive | inactive | inactive |  |  |  |
| C=CCN=C=S | inactive | inactive | inactive | inactive | inactive | inactive | inactive | inactive | inactive | inactive | inactive | inactive |  |  | inactive | inactive | inactive | inactive | inactive |  |
